What all share (settings): 60 µM; 5 days; temperature: 20 °C
In one experiment the test system is Meloidogyne hapla J2. Description: proportion of mobile M. hapla J2 relative to DMSO control (fraction of DMSO control); higher = more viable, less nematicidal, active = 0.7 or less. The gist of the method:
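Two biological replicates were run and averaged, each on 96-well plates in which about 25 M. hapla J2 sat in distilled water per well. Compound was pinned in to give 60 µM final and 0.6% v/v DMSO, and the sealed plates were shaken at 200 rpm and 20 °C for 5 days before 2 µL 1 M NaOH was added. Mobility was scored microscopically and divided by the mean from the plate's DMSO-only wells, of which there were eight.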

The test system of experiment [1] is Caenorhabditis elegans dauer (daf-2(e1370)). Put plainly: proportion of mobile C. elegans dauer larvae relative to DMSO control (fraction of DMSO control); higher = more viable, less nematicidal, active = 0.63 or less; extreme values may be limits of the assay. The gist of the method:
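Compound was added by pinning to 60 µM final, giving 0.6% v/v DMSO, in 96-well plates containing about 20 C. elegans dauers per well in liquid NGM. These dauers came from synchronized larvae held on MYOB plates with E. coli OP50 for 48 h at 25 °C. Plates were sealed and shaken at 200 rpm at 20 °C for 5 days. Under a dissection microscope, the proportion of mobile worms was scored relative to DMSO wells, and two biological replicates were averaged.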

For the next experiment, the system named is Ditylenchus dipsaci. Put plainly: proportion of mobile D. dipsaci (mixed stage) relative to DMSO control (fraction of DMSO control); higher = more viable, less nematicidal, active = 0.86 or less; extreme values may be limits of the assay. The method in brief:
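The worms, D. dipsaci raised on pea plants in Gamborg B-5 agar, were recovered through a filter funnel into water. Each well of a 96-well plate then held about 20 of them in distilled water plus pinned compound at 60 µM final (0.6% v/v DMSO), and the sealed plates were shaken at 200 rpm at 20 °C for 5 days. Following addition of 2 µL 1 M NaOH, mobile worms were counted by microscopy, and mobility was expressed against DMSO controls as the average of two biological replicates.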

A number with no mark means an inactive call.

As for `Cc1cc(OCc2nc(-c3ccncc3)no2)cc(C)c1Cl`, the “proportion of mobile M. hapla J2” value in the experiment on Meloidogyne hapla J2 is 0.78. Besides, the “proportion of mobile C. elegans dauer larvae” value in experiment [1] is 1. In addition, the “proportion of mobile D. dipsaci” value in the experiment with Ditylenchus dipsaci is 1.

Consider `Fc1ccc(OCc2nc(-c3ccccc3)no2)cc1`, for which the “proportion of mobile M. hapla J2” value in the experiment with Meloidogyne hapla J2 is 1.02. For the same compound, the “proportion of mobile C. elegans dauer larvae” value in experiment [1] was 1. In addition, the “proportion of mobile D. dipsaci” value in the experiment with Ditylenchus dipsaci is 1.

Take `c1ccc(-c2nc(C3CCCCC3)no2)cc1`: the “proportion of mobile M. hapla J2” value in the experiment with Meloidogyne hapla J2 was 0.956. For the same compound, the “proportion of mobile C. elegans dauer larvae” value in experiment [1] is 1. Also, the “proportion of mobile D. dipsaci” value in the experiment with Ditylenchus dipsaci was 1.

With `CCOC(=O)c1ccc(NC(=O)c2ccccc2-c2nc(-c3cccc(C)c3)no2)cc1`, the “proportion of mobile M. hapla J2” value in the experiment with Meloidogyne hapla J2 was 0.777. In addition, the “proportion of mobile C. elegans dauer larvae” value in experiment [1] was 1. In addition, the “proportion of mobile D. dipsaci” value in the experiment on Ditylenchus dipsaci was 1.

`CCOc1ccccc1NC(=O)CSc1nnc(-c2ccccc2)o1`: the “proportion of mobile M. hapla J2” value in the experiment with Meloidogyne hapla J2 was 0.977. In addition, the “proportion of mobile C. elegans dauer larvae” value in experiment [1] is 1. Moreover, the “proportion of mobile D. dipsaci” value in the experiment with Ditylenchus dipsaci is 1.

As to `Cc1ccc(OCc2nc(-c3ccc(Cl)cc3)no2)cc1`, the “proportion of mobile M. hapla J2” value in the experiment with Meloidogyne hapla J2 is 0.901. Also, the “proportion of mobile C. elegans dauer larvae” value in experiment [1] was 1. In the experiment on Ditylenchus dipsaci, the “proportion of mobile D. dipsaci” value is 1.

For `Clc1cc(Br)ccc1OCc1nc(-c2ccccn2)no1`, the “proportion of mobile M. hapla J2” value with Meloidogyne hapla J2 is 1.01. Besides, the “proportion of mobile C. elegans dauer larvae” value in experiment [1] is 1. In addition, the “proportion of mobile D. dipsaci” value in the experiment with Ditylenchus dipsaci was 1.

Turning to `Cc1ccc(C)c(-c2nc(-c3cccnc3)no2)c1`, in the experiment on Meloidogyne hapla J2, the “proportion of mobile M. hapla J2” value is 1.06. Besides, the “proportion of mobile C. elegans dauer larvae” value in experiment [1] is 0.727. Also, the “proportion of mobile D. dipsaci” value with Ditylenchus dipsaci is 1.

Regarding `O=C(Nc1ccc(-c2noc(-c3ccc(F)cc3)n2)cc1)c1ccc(Br)o1`, the “proportion of mobile M. hapla J2” value in the experiment on Meloidogyne hapla J2 was 0.972. For the same compound, the “proportion of mobile C. elegans dauer larvae” value in experiment [1] was 1. The “proportion of mobile D. dipsaci” value in the experiment with Ditylenchus dipsaci is 1.

On to `COc1nc(-c2ccc(C)cc2)ccc1-c1noc(C)n1`, for which the “proportion of mobile M. hapla J2” value in the experiment with Meloidogyne hapla J2 is 0.9. Besides, the “proportion of mobile C. elegans dauer larvae” value in experiment [1] was 1. Moreover, the “proportion of mobile D. dipsaci” value in the experiment with Ditylenchus dipsaci is 1.

For the compound `COc1cccc(-c2nnc(SCc3ccccc3C)o2)c1`, the “proportion of mobile M. hapla J2” value in the experiment with Meloidogyne hapla J2 is 1.01. Also, the “proportion of mobile C. elegans dauer larvae” value in experiment [1] is 1. Besides, the “proportion of mobile D. dipsaci” value with Ditylenchus dipsaci was 1.

For the compound `CNC(=O)c1ccccc1-c1nc(-c2ccccc2Cl)no1`, the “proportion of mobile M. hapla J2” value in the experiment on Meloidogyne hapla J2 is 1. Moreover, the “proportion of mobile C. elegans dauer larvae” value in experiment [1] was 1. Besides, the “proportion of mobile D. dipsaci” value with Ditylenchus dipsaci is 1.

Take `Cc1cc(Cl)ccc1OCc1nc(-c2cccnc2)no1`: in the experiment with Meloidogyne hapla J2, the “proportion of mobile M. hapla J2” value was 1. Further, in experiment [1], the “proportion of mobile C. elegans dauer larvae” value was 1. In the experiment on Ditylenchus dipsaci, the “proportion of mobile D. dipsaci” value was 1.

Consider `CCOC(=O)c1ccc(OCc2nc(-c3cccs3)no2)cc1`, for which the “proportion of mobile M. hapla J2” value in the experiment with Meloidogyne hapla J2 is 1.1. For the same compound, the “proportion of mobile C. elegans dauer larvae” value in experiment [1] was 1. In addition, the “proportion of mobile D. dipsaci” value in the experiment with Ditylenchus dipsaci is 1.

Consider `CCOc1ccccc1-c1nc(-c2cccc(C)c2)no1`, for which the “proportion of mobile M. hapla J2” value in the experiment with Meloidogyne hapla J2 is 0.982. Moreover, in experiment [1], the “proportion of mobile C. elegans dauer larvae” value is 1. The “proportion of mobile D. dipsaci” value with Ditylenchus dipsaci is 1.

As to `Cc1cccc(OC(C)c2nc(-c3cccnc3)no2)c1` (configuration not stated), the “proportion of mobile M. hapla J2” value with Meloidogyne hapla J2 is 0.994. The “proportion of mobile C. elegans dauer larvae” value in experiment [1] was 1. Besides, the “proportion of mobile D. dipsaci” value with Ditylenchus dipsaci is 1.

For `O=C(Nc1ccccc1-c1nc(-c2cccnc2)no1)c1ccccc1Cl`, the “proportion of mobile M. hapla J2” value with Meloidogyne hapla J2 was 0.983. The “proportion of mobile C. elegans dauer larvae” value in experiment [1] was 1. Further, in the experiment with Ditylenchus dipsaci, the “proportion of mobile D. dipsaci” value is 1.

`Cc1ccc(-c2noc(-c3ccc(Br)o3)n2)s1`: the “proportion of mobile M. hapla J2” value with Meloidogyne hapla J2 was 0.965. The “proportion of mobile C. elegans dauer larvae” value in experiment [1] was 1. Further, in the experiment with Ditylenchus dipsaci, the “proportion of mobile D. dipsaci” value is 1.

In the case of `CC(C)C(=O)Nc1ccccc1-c1nc(-c2ccccn2)no1`, the “proportion of mobile M. hapla J2” value in the experiment with Meloidogyne hapla J2 was 0.995. In addition, in experiment [1], the “proportion of mobile C. elegans dauer larvae” value was 1. For the same compound, the “proportion of mobile D. dipsaci” value with Ditylenchus dipsaci was 1.

Regarding `Cc1cc(OCc2nc(-c3cccnc3)no2)cc(C)c1Br`, the “proportion of mobile M. hapla J2” value with Meloidogyne hapla J2 is 1.05. Also, in experiment [1], the “proportion of mobile C. elegans dauer larvae” value is 1. For the same compound, in the experiment on Ditylenchus dipsaci, the “proportion of mobile D. dipsaci” value is 1.

Take `Cc1ccc(C(=O)CSc2nnc(-c3ccco3)o2)o1`: the “proportion of mobile M. hapla J2” value in the experiment on Meloidogyne hapla J2 is 0.906. Further, in experiment [1], the “proportion of mobile C. elegans dauer larvae” value was 1. Further, the “proportion of mobile D. dipsaci” value in the experiment on Ditylenchus dipsaci is 1.

For `Brc1ccc(OCc2nc(-c3cccnc3)no2)cc1`, the “proportion of mobile M. hapla J2” value in the experiment on Meloidogyne hapla J2 is 0.955. The “proportion of mobile C. elegans dauer larvae” value in experiment [1] is 1. The “proportion of mobile D. dipsaci” value with Ditylenchus dipsaci is 1.

In the case of `Cc1ccc(SCc2nc(-c3ccc(C)cc3)no2)cc1`, in the experiment with Meloidogyne hapla J2, the “proportion of mobile M. hapla J2” value was 0.854. For the same compound, the “proportion of mobile C. elegans dauer larvae” value in experiment [1] was 1. Besides, in the experiment with Ditylenchus dipsaci, the “proportion of mobile D. dipsaci” value is 1.

Regarding `Cc1ccc(-c2nc(-c3ccc(F)cc3)no2)cc1`, in the experiment on Meloidogyne hapla J2, the “proportion of mobile M. hapla J2” value is 1.04. The “proportion of mobile C. elegans dauer larvae” value in experiment [1] was 0 (active). For the same compound, in the experiment on Ditylenchus dipsaci, the “proportion of mobile D. dipsaci” value is 0.708 (active).

Take `Fc1cccc(-c2nc(-c3cccnc3)no2)c1`: the “proportion of mobile M. hapla J2” value with Meloidogyne hapla J2 is 1.08. Moreover, the “proportion of mobile C. elegans dauer larvae” value in experiment [1] is 1. Further, in the experiment with Ditylenchus dipsaci, the “proportion of mobile D. dipsaci” value was 1.

Take `Cc1cccc(-c2noc(-c3ccc(F)cc3)n2)c1`: the “proportion of mobile M. hapla J2” value in the experiment on Meloidogyne hapla J2 is 0.642 (active). Further, the “proportion of mobile C. elegans dauer larvae” value in experiment [1] was 1. Also, the “proportion of mobile D. dipsaci” value in the experiment with Ditylenchus dipsaci is 1.

`CC(C)C(=O)Nc1ccccc1-c1nc(-c2cccnc2)no1`: the “proportion of mobile M. hapla J2” value with Meloidogyne hapla J2 is 0.935. Further, in experiment [1], the “proportion of mobile C. elegans dauer larvae” value was 1. The “proportion of mobile D. dipsaci” value with Ditylenchus dipsaci is 1.

In the case of `COc1ccc(OCc2nc(-c3cccc(Br)c3)no2)cc1`, the “proportion of mobile M. hapla J2” value with Meloidogyne hapla J2 is 1. Further, the “proportion of mobile C. elegans dauer larvae” value in experiment [1] was 1. The “proportion of mobile D. dipsaci” value with Ditylenchus dipsaci is 1.

`CC(=O)Nc1cccc(-c2nnc(SCc3ccc(F)cc3)o2)c1`: the “proportion of mobile M. hapla J2” value in the experiment on Meloidogyne hapla J2 is 0.959. The “proportion of mobile C. elegans dauer larvae” value in experiment [1] was 1. For the same compound, the “proportion of mobile D. dipsaci” value in the experiment on Ditylenchus dipsaci was 1.

`COc1ccc(-c2noc(COc3ccc(C4CCCCC4)cc3)n2)cc1`: in the experiment with Meloidogyne hapla J2, the “proportion of mobile M. hapla J2” value is 0.62 (active). For the same compound, in experiment [1], the “proportion of mobile C. elegans dauer larvae” value is 1. Besides, the “proportion of mobile D. dipsaci” value in the experiment with Ditylenchus dipsaci was 1.

Regarding `c1ccc2c(OCc3nc(-c4ccncc4)no3)cccc2c1`, in the experiment with Meloidogyne hapla J2, the “proportion of mobile M. hapla J2” value was 0.979. Also, the “proportion of mobile C. elegans dauer larvae” value in experiment [1] is 1. Also, in the experiment on Ditylenchus dipsaci, the “proportion of mobile D. dipsaci” value is 1.

With `COc1cccc(-c2noc(CSc3ccccc3)n2)c1`, the “proportion of mobile M. hapla J2” value in the experiment with Meloidogyne hapla J2 is 1.03. Moreover, the “proportion of mobile C. elegans dauer larvae” value in experiment [1] was 1. The “proportion of mobile D. dipsaci” value in the experiment on Ditylenchus dipsaci is 1.

For the compound `Cc1cccc(-c2noc(COc3ccc(C)c(C)c3)n2)c1`, the “proportion of mobile M. hapla J2” value with Meloidogyne hapla J2 was 1.04. The “proportion of mobile C. elegans dauer larvae” value in experiment [1] was 1. The “proportion of mobile D. dipsaci” value in the experiment on Ditylenchus dipsaci is 1.

As to `Cc1ccc(-c2nnc(SCc3ccccc3C#N)o2)cc1`, the “proportion of mobile M. hapla J2” value in the experiment with Meloidogyne hapla J2 is 0.937. The “proportion of mobile C. elegans dauer larvae” value in experiment [1] is 1. The “proportion of mobile D. dipsaci” value in the experiment on Ditylenchus dipsaci is 1.

The record behind these values is the supplement of paper PMC11219838.
